# Laboratory results reported in PubChem BioAssay (NCATS).
# “And” between values parts separate entries of the source, which are not always exact repeats. Equal values may be shown once. Values without a mark were called inactive. Inconclusive results are not listed. A call without a number means that no potency is given here. The source made the active and inactive calls. Unless noted, calls come from the whole dose curve.
# How the values were obtained:
# [1] = molecular target: Ubiquitin carboxyl-terminal hydrolase 1 (Homo sapiens) (UniProt O94782); test: Inhibitors of USP1/UAF1: Pilot qHTS (AID 504865; active = well fitted inhibition curve with a large enough effect; note: nearly all actives have a fitted effect of over 35% in size; note: potency is the fitted concentration of half-maximal effect)
# How it was run: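 Deubiquitinase activity followed as kinetic rhodamine fluorescence release from 150 nM Ub-Rho. 1 nM USP1/UAF1 with compound, after 15 min room-temperature preincubation, in HEPES pH 7.8 buffer containing TCEP, EDTA, BSA and Tween-20.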
# [2] = molecular target: Glucocorticoid receptor (Homo sapiens) (UniProt P04150); test: qHTS assay for small molecule agonists of glucocorticoid receptor signaling (AID 588532; active = well fitted curve in the direction sought with a large enough effect in the signal ratio, with a control signal flat; the % refers to the signal ratio); details: HeLa MMTV-bla, beta-lactamase ratio, agonist, 18 h; active compounds read high; percent of dexamethasone control, DMSO zero
# How it was run: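 Quantitative HTS using CellSensor MMTV-bla HeLa cells in charcoal/dextran-treated serum; compounds tested up to 92 uM. After 18 h at 37 C, CCF4 dye reported reporter induction.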
# [3] = molecular target: Estrogen receptor (Homo sapiens) (UniProt P03372); test: qHTS assay for small molecule agonists of estrogen receptor alpha signaling (AID 588514); note: nearly all actives have a fitted effect of over 70% in size; note: potency is the fitted concentration of half-maximal effect
# How it was run: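 Fluorescence from CCF4 cleavage reports ER-alpha-driven beta-lactamase expression in HEK 293 cells treated 18 hrs at 37 C. Data normalized to 17-beta-estradiol (20 nM) and DMSO, fitted to Hill equation.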
# [4] = molecular target: Estrogen receptor (Homo sapiens) (UniProt P03372); test: qHTS assay for small molecule antagonists of estrogen receptor alpha signaling (AID 588513; active = well fitted curve in the direction sought with a large enough effect in the signal ratio, with a control signal flat, not every such curve was filed as active; the % refers to the signal ratio)
# How it was run: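 Antagonist mode: inhibition of 0.5 nM 17-beta-estradiol-driven beta-lactamase reporter in HEK 293 ER-alpha-UAS-bla cells, 18 h at 37C, CCF4 readout after 2 h at RT. Normalised to estradiol and DMSO; titration fitted to Hill.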
# [5] = molecular target: Bile acid receptor (Homo sapiens) (UniProt Q96RI1); test: qHTS assay for small molecule antagonists of farnesoid X receptor signaling (AID 588526); note: potency is the fitted concentration of half-maximal effect
# How it was run: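 Beta-lactamase reporter antagonist mode: HEK293T FXR-UAS-bla cells, titrated compound, CDCA stimulation, 16 h 37 C, CCF4 dye 2 h RT. Data normalized to CDCA 50 uM and DMSO; Hill-fit IC50.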
# [6] = molecular target: Bile acid receptor (Homo sapiens) (UniProt Q96RI1); test: qHTS assay for small molecule agonists of farnesoid X receptor signaling (AID 588527); details: HEK293T FXR-UAS-bla, beta-lactamase ratio, 16 h; active compounds read high; note: series mostly up to about 77 µM
# How it was run: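 Read-out: beta-lactamase reporter fluorescence with CCF4 substrate in GeneBLAzer FXR-UAS-bla HEK293T cells, after 16 h compound exposure at 37 C. Response scaled between DMSO basal (0%) and chenodeoxycholic acid at 100 uM (100%).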
# [7] = molecular target: DNA dC->dU-editing enzyme APOBEC-3G (Homo sapiens) (UniProt Q9HC16); test: qHTS for inhibitors of Vif-A3G interactions: Validation (AID 588379; active = well fitted inhibition curve with a large enough effect)
# How it was run: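 Yellow fluorescence (Ex 488, Em 500-530) of Vif-coexpressing HeLa A3G-eYFP cells, scanned by Acumen cytometer, reports blocked A3G degradation. Cells plated at 700/well overnight at 37 deg C before compound addition, then a further overnight compound incubation at 37 deg C.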
# [8] = molecular target: Androgen receptor (Homo sapiens) (UniProt P10275); test: qHTS assay for small molecule agonists of androgen receptor signaling (AID 588515; active = well fitted curve in the direction sought with a large enough effect in the signal ratio, with a control signal flat; the % refers to the signal ratio); details: AR-UAS-bla HEK293, beta-lactamase ratio, agonist 16 h; active compounds read high
# How it was run: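 Stimulation of an AR-responsive β-lactamase reporter in GripTite HEK293 cells was measured after 16 h compound exposure at 37 °C, via CCF4 fluorescence after 2 h RT. EC50 from Hill fits, normalized to R1881 at 30 nM.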
# [9] = molecular target: Androgen receptor (Homo sapiens) (UniProt P10275); test: qHTS assay for small molecule antagonists of androgen receptor signaling (AID 588516; active = well fitted curve in the direction sought with a large enough effect in the signal ratio, with a control signal flat, not every such curve was filed as active; the % refers to the signal ratio)
# How it was run: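 Antagonist mode: inhibition of R1881-stimulated (10 nM final) bla reporter in GeneBLAzer AR HEK 293 cells, 16 h at 37C, compounds titrated. IC50 and efficacy from Hill-equation fits of 405/460–530 nm FRET ratios.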
# Chain of Bile acid receptor (Homo sapiens) (Q96RI1 whole entry, looked up): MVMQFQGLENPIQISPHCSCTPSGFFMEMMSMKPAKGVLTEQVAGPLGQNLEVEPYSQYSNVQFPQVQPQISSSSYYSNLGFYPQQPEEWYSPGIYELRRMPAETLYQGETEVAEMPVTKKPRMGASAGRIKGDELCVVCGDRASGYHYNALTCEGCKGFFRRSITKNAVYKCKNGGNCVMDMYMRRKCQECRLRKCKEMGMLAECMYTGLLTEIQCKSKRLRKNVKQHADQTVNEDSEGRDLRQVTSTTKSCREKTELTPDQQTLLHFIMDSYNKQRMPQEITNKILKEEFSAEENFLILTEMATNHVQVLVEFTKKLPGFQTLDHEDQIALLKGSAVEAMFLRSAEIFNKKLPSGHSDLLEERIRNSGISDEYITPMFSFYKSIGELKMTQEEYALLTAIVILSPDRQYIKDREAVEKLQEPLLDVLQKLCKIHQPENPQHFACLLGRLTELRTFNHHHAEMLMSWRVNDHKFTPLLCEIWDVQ
# Chain of Glucocorticoid receptor (Homo sapiens) (P04150 whole entry, looked up): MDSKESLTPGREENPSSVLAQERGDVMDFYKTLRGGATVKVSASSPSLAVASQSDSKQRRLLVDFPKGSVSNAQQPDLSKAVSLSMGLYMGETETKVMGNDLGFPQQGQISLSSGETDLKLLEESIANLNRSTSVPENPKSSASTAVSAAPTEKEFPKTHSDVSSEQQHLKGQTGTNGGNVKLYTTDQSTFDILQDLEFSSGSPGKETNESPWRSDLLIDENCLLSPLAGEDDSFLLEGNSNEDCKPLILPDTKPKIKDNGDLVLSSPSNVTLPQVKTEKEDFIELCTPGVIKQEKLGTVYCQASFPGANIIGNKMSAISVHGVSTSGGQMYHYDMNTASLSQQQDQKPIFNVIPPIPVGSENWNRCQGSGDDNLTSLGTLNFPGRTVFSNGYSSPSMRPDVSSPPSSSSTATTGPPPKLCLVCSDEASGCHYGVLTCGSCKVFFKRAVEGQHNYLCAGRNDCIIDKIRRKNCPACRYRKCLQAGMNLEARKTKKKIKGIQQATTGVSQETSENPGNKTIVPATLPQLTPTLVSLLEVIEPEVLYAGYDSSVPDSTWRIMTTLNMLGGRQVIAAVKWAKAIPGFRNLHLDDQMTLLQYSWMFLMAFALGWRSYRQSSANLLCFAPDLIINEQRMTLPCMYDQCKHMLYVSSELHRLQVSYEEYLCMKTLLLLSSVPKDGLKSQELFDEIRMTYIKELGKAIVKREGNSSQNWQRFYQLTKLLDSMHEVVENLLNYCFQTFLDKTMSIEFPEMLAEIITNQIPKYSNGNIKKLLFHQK
# Chain of Androgen receptor (Homo sapiens) (P10275 whole entry, looked up): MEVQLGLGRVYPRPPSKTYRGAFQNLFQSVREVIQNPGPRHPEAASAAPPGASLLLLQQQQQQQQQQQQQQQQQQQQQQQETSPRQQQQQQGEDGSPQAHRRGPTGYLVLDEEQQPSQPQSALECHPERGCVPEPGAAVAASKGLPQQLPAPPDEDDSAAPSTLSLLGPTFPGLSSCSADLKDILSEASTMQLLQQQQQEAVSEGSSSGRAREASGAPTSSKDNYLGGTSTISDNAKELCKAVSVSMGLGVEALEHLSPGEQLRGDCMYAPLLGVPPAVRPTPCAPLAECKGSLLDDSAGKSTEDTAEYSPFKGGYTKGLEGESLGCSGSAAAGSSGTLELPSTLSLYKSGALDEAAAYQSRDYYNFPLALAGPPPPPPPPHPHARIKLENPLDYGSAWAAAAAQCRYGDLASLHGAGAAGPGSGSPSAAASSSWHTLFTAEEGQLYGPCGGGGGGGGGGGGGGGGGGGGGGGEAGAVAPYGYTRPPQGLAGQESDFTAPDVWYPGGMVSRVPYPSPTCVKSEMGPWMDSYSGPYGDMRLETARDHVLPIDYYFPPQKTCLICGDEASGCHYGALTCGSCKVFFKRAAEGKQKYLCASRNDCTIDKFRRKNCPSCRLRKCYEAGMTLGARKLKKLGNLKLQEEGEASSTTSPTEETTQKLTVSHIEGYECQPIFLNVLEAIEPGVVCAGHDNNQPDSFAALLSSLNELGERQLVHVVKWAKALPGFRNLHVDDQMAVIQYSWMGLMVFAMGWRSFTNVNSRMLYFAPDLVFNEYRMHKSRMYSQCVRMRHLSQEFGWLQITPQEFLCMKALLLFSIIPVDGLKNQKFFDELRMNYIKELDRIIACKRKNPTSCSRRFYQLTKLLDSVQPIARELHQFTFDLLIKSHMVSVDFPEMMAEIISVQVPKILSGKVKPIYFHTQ
# Chain of Estrogen receptor (Homo sapiens) (P03372 whole entry, looked up): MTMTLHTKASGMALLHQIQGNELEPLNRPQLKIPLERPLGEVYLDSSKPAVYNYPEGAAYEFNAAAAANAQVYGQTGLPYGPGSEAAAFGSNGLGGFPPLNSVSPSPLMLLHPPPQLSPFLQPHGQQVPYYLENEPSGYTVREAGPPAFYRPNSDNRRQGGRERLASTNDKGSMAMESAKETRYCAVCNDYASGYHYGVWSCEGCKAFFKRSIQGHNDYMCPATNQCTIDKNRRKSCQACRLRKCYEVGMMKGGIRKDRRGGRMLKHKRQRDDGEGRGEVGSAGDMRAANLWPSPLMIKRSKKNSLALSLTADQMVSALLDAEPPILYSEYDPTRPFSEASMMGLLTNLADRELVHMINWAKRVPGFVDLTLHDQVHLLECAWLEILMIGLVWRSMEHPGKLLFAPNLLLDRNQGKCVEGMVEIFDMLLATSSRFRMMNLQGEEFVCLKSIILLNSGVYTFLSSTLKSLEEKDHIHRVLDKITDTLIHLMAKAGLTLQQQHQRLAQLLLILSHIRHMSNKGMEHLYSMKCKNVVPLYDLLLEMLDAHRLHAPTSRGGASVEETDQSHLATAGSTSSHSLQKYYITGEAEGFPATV
# Chain of Ubiquitin carboxyl-terminal hydrolase 1 (Homo sapiens) (O94782 whole entry, looked up): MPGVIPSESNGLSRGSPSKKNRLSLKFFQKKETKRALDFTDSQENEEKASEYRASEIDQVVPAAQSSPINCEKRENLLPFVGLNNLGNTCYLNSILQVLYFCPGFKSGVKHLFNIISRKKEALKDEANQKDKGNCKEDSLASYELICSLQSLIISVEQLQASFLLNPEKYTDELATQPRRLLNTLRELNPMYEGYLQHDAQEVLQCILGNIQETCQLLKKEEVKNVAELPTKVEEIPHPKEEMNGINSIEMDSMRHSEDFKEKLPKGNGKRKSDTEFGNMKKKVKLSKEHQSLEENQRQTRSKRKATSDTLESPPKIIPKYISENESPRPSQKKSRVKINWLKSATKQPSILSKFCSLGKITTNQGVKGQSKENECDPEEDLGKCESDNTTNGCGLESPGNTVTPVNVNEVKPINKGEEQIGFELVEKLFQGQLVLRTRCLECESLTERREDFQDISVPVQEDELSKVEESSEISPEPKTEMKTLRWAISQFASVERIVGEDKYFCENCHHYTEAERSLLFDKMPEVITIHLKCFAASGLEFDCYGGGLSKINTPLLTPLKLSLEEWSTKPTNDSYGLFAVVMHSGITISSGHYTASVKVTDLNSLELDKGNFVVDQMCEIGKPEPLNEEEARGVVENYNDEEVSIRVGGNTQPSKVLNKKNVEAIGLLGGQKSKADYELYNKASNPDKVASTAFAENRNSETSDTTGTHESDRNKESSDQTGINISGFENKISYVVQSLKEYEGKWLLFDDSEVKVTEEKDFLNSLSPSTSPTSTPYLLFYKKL
# Chain of DNA dC->dU-editing enzyme APOBEC-3G (Homo sapiens) (Q9HC16 whole entry, looked up): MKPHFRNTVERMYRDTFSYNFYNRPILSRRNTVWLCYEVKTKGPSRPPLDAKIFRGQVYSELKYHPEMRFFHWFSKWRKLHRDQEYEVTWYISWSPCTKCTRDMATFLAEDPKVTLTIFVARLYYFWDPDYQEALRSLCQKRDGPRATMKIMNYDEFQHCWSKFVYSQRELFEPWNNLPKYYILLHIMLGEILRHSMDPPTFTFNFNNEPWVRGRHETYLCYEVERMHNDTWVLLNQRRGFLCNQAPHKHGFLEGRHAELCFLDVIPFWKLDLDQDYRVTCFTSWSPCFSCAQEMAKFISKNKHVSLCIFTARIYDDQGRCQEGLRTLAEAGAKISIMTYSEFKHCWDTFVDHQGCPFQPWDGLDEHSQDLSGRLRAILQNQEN
structure (smiles),measurement,setting,value
CCCC(C)(COC(N)=O)COC(N)=O,Potency,[1],inactive
same,activation,[2],-13.9%
COP(=S)(OC)Oc1cc(Cl)c(Cl)cc1Cl,Potency,[3],inactive
same,activation,[2],-3.3%
CCC(C)(C)c1ccc(O)cc1,outcome,[4],inactive
same,Potency,[5],inactive
same,activation,[6],-0.511% and -0.445%
same,activation,[2],-4.8%
Clc1cccc(SC2CCNCC2)n1,Potency,[1],inactive
same,outcome,[7],inactive
Cc1cc(=O)n(-c2ccccc2)n1C,Potency,[1],inactive
same,activation,[6],1.08%
Clc1ccc(C(c2ccc(Cl)cc2)C(Cl)(Cl)Cl)cc1,Potency,[1],inactive
same,Potency,[5],inactive
same,activation,[6],4.82%
same,activation,[2],4.79% and 0.666%
[N-]=[N+]=CC(=O)OC[C@H](N)C(=O)O,Potency,[5],inactive
COc1cc(OC)c(OC)cc1C=O,Potency,[1],inactive
same,outcome,[4],inactive
same,Potency,[3],inactive
same,activation,[8],-8.64%
same,activation,[2],3.74%
O=C(N/N=C/c1ccc([N+](=O)[O-])o1)c1cc([N+](=O)[O-])cc([N+](=O)[O-])c1O,Potency,[1],inactive
C=CCN1C[C@H](C)N([C@H](c2ccc(C(=O)N(CC)CC)cc2)c2cccc(OC)c2)C[C@H]1C,Potency,[1],inactive
same,outcome,[7],inactive
CN1C(=O)COc2c(C(=O)NC3CN4CCC3CC4)cc(Cl)cc21 (configuration not stated),Potency,[1],inactive
C[C@]1(O)CC[C@H]2[C@@H]3CCC4=CC(=O)CC[C@]4(C)[C@@]3(F)[C@@H](O)C[C@@]21C,Potency,[5],inactive
same,activation,[6],-0.176%
same,activation,[2],0.36%
Nc1ccccc1C(=O)O,Potency,[1],inactive
same,outcome,[4],inactive
same,Potency,[3],inactive
same,Potency,[5],inactive
FC1(F)C(F)(F)C(F)(F)C2(F)C(F)(F)C(F)(F)C(F)(F)C(F)(F)C2(F)C1(F)F (configuration not stated),Potency,[1],79.4 µM (active)
CC(C)NC(C)C,Potency,[1],inactive
same,outcome,[4],inactive
same,Potency,[3],inactive
same,activation,[2],-3.7%
C[C@]12CCC(=O)C=C1CC[C@@H]1[C@@H]2CC[C@@]2(C)[C@H]1CC[C@]2(C)O,Potency,[3],12.6 µM (active)
CCOP(=S)(OCC)Oc1ccc2c(C)c(Cl)c(=O)oc2c1,Potency,[1],inactive
same,activation,[2],-1.75%
CCOC(=O)CC(SP(=S)(OC)OC)C(=O)OCC (configuration not stated),Potency,[1],inactive
same,outcome,[4],inactive
same,Potency,[3],inactive
same,activation,[8],17.2% and 0.217% and -5.72%
same,outcome,[9],inactive
same,activation,[2],-4.46% and 3.12% and 14.7%
O=C(c1ccccc1)c1ccccc1,activation,[6],-1.37% and -0.544%
COC1CC(=C(c2cccs2)c2cccs2)C[N+](C)(C)C1 (configuration not stated),Potency,[1],inactive
CC1(C)C(C=C(Cl)Cl)C1C(=O)OC(C#N)c1cccc(Oc2ccccc2)c1 (configuration not stated),Potency,[3],inactive
same,activation,[2],-2.93%
CCCCCCCC(=O)OCC(COC(=O)CCCCCCC)OC(=O)CCCCCCC,activation,[6],-2.1%
COc1c2c(cc3c1OCO3)CCN(C)C2,Potency,[1],inactive
Cc1noc(NS(=O)(=O)c2ccc(N)cc2)c1C,activation,[6],1.48%
COP(=S)(OC)Oc1ccc(SC)c(C)c1,Potency,[1],inactive
same,outcome,[4],inactive
same,Potency,[3],inactive
same,activation,[2],-2.46% and 5.56%
COP(=S)(OC)SCN1C(=O)c2ccccc2C1=O,Potency,[1],inactive
same,Potency,[5],inactive
same,activation,[2],10.5%
Cc1nnc2n1-c1ccc(Cl)cc1C(c1ccccc1Cl)=NC2,Potency,[1],inactive
CN1C[C@H](C(=O)N[C@]2(C)O[C@@]3(O)[C@@H]4CCCN4C(=O)[C@H](Cc4ccccc4)N3C2=O)C=C2c3cccc4[nH]cc(c34)C[C@H]21,outcome,[4],inactive
same,Potency,[3],inactive
same,Potency,[5],39.8 µM (active)
same,activation,[6],2.53%
same,activation,[2],-6.8%
O=C(Oc1ccccc1)c1ccccc1O,outcome,[4],inactive
CCCCOC(=O)CC(CC(=O)OCCCC)(OC(C)=O)C(=O)OCCCC,activation,[6],1.49%
Nc1nc(N)nc(NC2CC2)n1,Potency,[1],inactive
same,Potency,[5],inactive
O=C1c2ccccc2C(=O)C1C(=O)C(c1ccccc1)c1ccccc1,Potency,[1],31.6 µM (active)
same,activation,[6],-2.98%
same,activation,[2],-2.9%
COC(=O)C(c1ccccc1)C1CCCCN1 (configuration not stated),Potency,[1],inactive
same,Potency,[3],inactive
same,activation,[8],0.332%
same,outcome,[9],inactive
same,Potency,[5],inactive
same,activation,[6],-2.4%
same,activation,[2],2.14%
Nc1ccccc1,activation,[2],-2.91%
